Source: PubChem BioAssay (EPA / NIEHS)
Results filed as inconclusive are left out. Active and inactive are the calls of the source. The calls were made as follows: active = hit-call score of the fitted dose curve at least 0.9, where 1 is the maximum; inconclusive = response in the unintended direction; inactive = score below 0.9.

Target: Agonist Androgen Response Element (ARE), AR (gene 367) (UniProt P10275)
Test: OT_AR_ARELUC_AG_1440: Odyssey Thera (OT) 24-hour CHO-K1 Luciferase Assay for Agonist Androgen Response Element (ARE) (AID 2283379)
Description: OT_AR_ARELUC_AG_1440 is a cell-based, single-readout assay that uses CHO-K1, a chinese hamster ovary cell line, with measurements taken at 24 hours after chemical dosing in a 384-well plate.OT_AR_ARELUC_AG_1440 is one of one assay component(s) measured or calculated from the OT_AR_ARELUC_AG_1440 assay. It is designed to make measurements of luciferase induction, a form of inducible reporter, as detected with bioluminescence signals by Luciferase technology.Data from the assay component OT_AR_ARELUC_AG_1440 was analyzed into 1 assay endpoint. This assay endpoint, OT_AR_ARELUC_AG_1440, was analyzed in the positive analysis fitting direction relative to DMSO as the negative control and baseline of activity. Using a type of inducible reporter, measures of receptor for gain-of-signal activity can be used to understand the reporter gene at the pathway-level as they relate to the gene AR. Furthermore, this assay endpoint can be referred to as a primary readout, because the performed assay has only produced 1 assay endpoint. To generalize the intended target to other relatable targets, this assay endpoint is annotated to the nuclear receptor intended target family, where the subfamily is steroidal.
To identify AR agonists, CHO-K1 cells are seeded into a white-walled/white-bottom 384-well plate, followed by treatment with compounds of interest or controls for 24 hours. A luciferase assay mix containing D-luciferin and ATP in PBS is then added to the cells and luminescence quantified on a Luminoskan (Thermo Scientific) luminometer. Modulation of this assay is quantified as an increase in mean luminescence intensity relative to vehicle controls. To evaluate specificity of the AR / ARE-luc assay, several known AR agonists, AR antagonists, and ER-selective compounds were also tested in 5-pt concentration-response format in a minimum of 7 assay plates. OT determined the reproducibility of DHT-induced AR/ARE-luc transcriptional activation with a total of seven 384-well plates run on 2 different days, for 24-h time frames. A minimum of 3 replicate wells were analyzed for each sample with 14 replicate wells for vehicle controls. Luminescence data were captured on the Luminoskan luminometer.

Agonist Androgen Response Element (ARE), AR (gene 367), sequence (P10275 whole entry, looked up): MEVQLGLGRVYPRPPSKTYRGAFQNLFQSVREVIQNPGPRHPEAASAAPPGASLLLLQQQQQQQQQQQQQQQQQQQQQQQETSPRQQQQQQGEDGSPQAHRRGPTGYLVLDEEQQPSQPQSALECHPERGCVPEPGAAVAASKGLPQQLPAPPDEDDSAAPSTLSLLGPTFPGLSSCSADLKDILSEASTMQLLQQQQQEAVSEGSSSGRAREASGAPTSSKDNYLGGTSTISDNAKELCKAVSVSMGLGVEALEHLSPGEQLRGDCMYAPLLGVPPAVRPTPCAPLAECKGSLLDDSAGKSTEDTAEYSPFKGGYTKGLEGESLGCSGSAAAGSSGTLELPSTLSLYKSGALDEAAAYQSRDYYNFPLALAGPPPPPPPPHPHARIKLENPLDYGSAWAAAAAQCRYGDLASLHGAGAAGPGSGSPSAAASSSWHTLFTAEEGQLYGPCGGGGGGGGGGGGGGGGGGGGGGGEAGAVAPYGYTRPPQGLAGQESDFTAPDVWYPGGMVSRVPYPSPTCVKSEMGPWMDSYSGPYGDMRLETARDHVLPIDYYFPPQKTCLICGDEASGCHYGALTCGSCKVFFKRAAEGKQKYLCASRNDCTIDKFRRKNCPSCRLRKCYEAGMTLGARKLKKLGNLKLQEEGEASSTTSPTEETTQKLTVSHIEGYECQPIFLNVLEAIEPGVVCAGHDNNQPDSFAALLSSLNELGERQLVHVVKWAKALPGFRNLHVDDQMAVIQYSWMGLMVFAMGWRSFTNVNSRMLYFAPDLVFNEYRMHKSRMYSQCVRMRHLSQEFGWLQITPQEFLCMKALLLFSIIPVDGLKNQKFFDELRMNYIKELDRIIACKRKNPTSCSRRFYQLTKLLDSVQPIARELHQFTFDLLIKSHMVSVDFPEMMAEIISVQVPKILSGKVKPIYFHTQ

SMILES	outcome	AC50
CCCCCCCCCCCCCOS(=O)(=O)O	inactive	–
O=C[C@@H](O)[C@H](O)[C@H](O)CO	–	1.26 µM (active)
O=c1cc(-c2ccccc2)oc2cc(O)cc(O)c12	inactive	–
CCN(CC)c1ccc(C(=C2C=CC(=[N+](CC)CC)C=C2)c2ccc(S(=O)(=O)O)cc2S(=O)(=O)[O-])cc1	inactive	–
BrC1CCC(Br)C(Br)CCC(Br)C(Br)CCC1Br (configuration not stated)	inactive	–
CCC/C=C/C=O	inactive	–
c1ccc2[nH]ccc2c1	inactive	–
O=Nc1ccc(Nc2ccccc2)cc1	inactive	–
CCCOCC(C)O (configuration not stated)	inactive	–
COc1ccc(O)cc1	inactive	–
C[Si](O[Si](C)(C)C)O[Si](C)(C)C	inactive	–
CCCCCCCCCCCCCCCC(=O)OC[C@H](O)[C@H]1OC(=O)C(O)=C1O	inactive	–
